This passage reports max response, outcome and Potency results from PubChem BioAssay (NCATS).

Records with an inconclusive call do not appear. Unmarked numbers belong to inactive results. Active and inactive are the calls of the source. The call rests on the fitted dose curve; in most records, active means well fitted inhibition curve with a large enough effect; inconclusive means small, poorly fitted or top-dose-only effect; inactive means flat fitted curve, though single readings scatter.

What all share (test): Cytotoxic Profiling of Annotated Libraries Using Quantitative High-Throughput Screening (AID 1296008); further: nearly all actives have a fitted effect of over 60% in size
What all share (conditions): Five cell lines viability, CellTiter-Glo ATP luminescence, 48-72 h; max response: active compounds read low
For orientation: ATP-based viability assays read luminescence as a measure of living cells.

One assay has as its system HaCat. The essentials:
(§1)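 Cells exposed to compounds for 48 or 72 hr at 37 degrees Celsius. Viability read as ATP-coupled luminescence with CellTiter-Glo after 10 min at room temperature.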

A further assay deals with KB-3-1. The essentials:
as §1

A further assay deals with NIH3T3. The procedure, abridged: as §1
On the % scale 0 is the no-effect control and ±100 the full control effect; potency means the concentration at half of the fitted maximal effect.

`O=c1cc(N2CCN(c3cccc(C(F)(F)F)c3)CC2)[nH]c(=O)n1C1CCCCC1`: the figures for the max response in the assay with HaCat and with NIH3T3 were -21.7% and -29.2%, respectively. For the same molecule, the molecule was classed as inactive in the assay on KB-3-1.

`COc1ccc([C@H]2OC[C@H]3O[C@@H](O[C@H]4[C@@H]2NC[C@@H]4O)[C@H](O)[C@H]3O)cc1`: the Potency was 2.55 µM (active) in the assay on HaCat, 0.904 µM (active) in the assay on KB-3-1 and 1.14 µM (active) in the assay on NIH3T3.

As for `O=C1Cc2c([nH]c3ccc(Br)cc23)-c2ncccc2N1`, the max response in the assay with HaCat was 2.65%; in the assay on KB-3-1, 2.04%. Besides, the outcome in the assay on NIH3T3 was inactive.

For `NC(=O)C1=CC2C3C=CC2C(OC3=O)O1` (centres undefined), the max response in the assay on HaCat was -28.3%; with KB-3-1 it was 5.92%; in the assay with NIH3T3, 3.24%.

As to `C=C1/C(=C/C=C2\CCC[C@@]3(C)C2CCC3[C@H](C)/C=C/[C@@H](O)C2CC2)C[C@@H](O)C[C@@H]1O` (some centres undefined), the max response in the assay on HaCat is -20.3%; in the assay on KB-3-1, -9.38%; with NIH3T3 it was -32.1%.

Regarding `C/C=C(/C)C(=O)OC1CC(C)(C)CC2C3=CCC4C5(C)CCC(O[C@@H]6O[C@H](C(=O)O)[C@@H](O)[C@H](O)[C@H]6O[C@@H]6O[C@H](CO)[C@H](O)[C@H](O[C@@H]7OC[C@H](O)[C@H](O)[C@H]7O[C@@H]7O[C@H](CO)[C@@H](O)[C@H](O)[C@H]7O)[C@H]6O)C(C)(C)C5CCC4(C)C3(C)C(O)C(O)C12CO` (some centres undefined), the max response in the assay on HaCat was -10.3%; with KB-3-1, -3.03%.

Regarding `C=C1[C@H]2CC[C@H](C(=O)O)[C@@]23CC[C@H](C3)C1(C)C`, the max response in the assay with HaCat is -74.2%. Also, the call in the assay on KB-3-1 and in the assay on NIH3T3 was inactive.

Take `O=c1[nH]c([C@@H]2CCCN2)nc2c1oc1ccc(Cl)cc12`: in the assay with HaCat, the Potency is 1.46 µM (active). For the same molecule, the max response was -19.5% in the assay on KB-3-1 and -23.2% in the assay on NIH3T3.

`C=C1/C(=C/C=C2\CCC[C@]3(C)[C@@H]([C@@H](C)OCCC(O)(CC)CC)CC[C@@H]23)C[C@@H](O)C[C@@H]1O`: the max response is -5.69% in the assay with HaCat, -12.7% in the assay on KB-3-1 and -34.7% in the assay with NIH3T3.

Take `COc1cc2nc(N3CCN(C(=O)c4ccco4)C4CCCCC43)nc(N)c2cc1OC` (centres undefined): in the assay on HaCat, the max response is 4.28%. In addition, in the assay on KB-3-1, the Potency is 20.6 µM (active).

`CC[C@H](C(=O)Nc1ccccc1N1CCCC1)c1ccccc1`: the max response is -11.1% in the assay with HaCat, -2.95% with KB-3-1 and -0.387% with NIH3T3.

Turning to `O=c1[nH]c2cccc(N3CCN(Cc4ccc(-c5ccccc5)cc4)CC3)c2o1`, the max response with HaCat is -18.1%; in the assay with KB-3-1, -24.1%.

On to `OC1CCC(Nc2nc(-c3ccccc3)nc3[nH]ccc23)CC1` (centres undefined), for which the max response with HaCat is -12.5%; with KB-3-1 it was 7.97%; with NIH3T3, -18.3%.

`CC1=C(c2ccc(NC(=O)c3c(F)cccc3F)cc2)CN(c2nccs2)CC1`: the max response is -2.64% in the assay on HaCat and -1.55% in the assay with NIH3T3. In the assay with KB-3-1, the molecule was classed as inactive.

For the molecule `COc1ccc(Cl)c(Nc2ncnc3cc(OCC4CCN(C)CC4)c(OC)cc23)c1`, the results for the Potency with HaCat and with NIH3T3 were 4.11 µM (active) and 7.31 µM (active), respectively. The max response with KB-3-1 was 2.68%.

Turning to `CCNc1nc(Nc2cc(F)c(C(=O)N3CCOCC3)cc2OC)ncc1C(F)(F)F`, the max response in the assay on HaCat was 1.43%; in the assay on KB-3-1, -21.3%; in the assay with NIH3T3 it was -2.73%.

As to `CC(=O)Nc1cccc(-c2csc(Nc3cc(C)ccn3)n2)c1`, the results for the max response in the assay with HaCat, in the assay on KB-3-1 and with NIH3T3 were -25.9%, -18.5% and -21%, respectively.

As for `c1cc(NC2CCNCC2)nc(-c2cnc3ccccn23)c1`, the Potency is 3.66 µM (active) in the assay with HaCat, 3.26 µM (active) in the assay on KB-3-1 and 5.8 µM (active) with NIH3T3.

In the case of `CC(=O)OC1C(O)CC2(C)C(CCC3(C)C2CC=C2C4C5(CCC(CO[C@@H]6O[C@H](CO)[C@@H](O)[C@H](O)[C@H]6O)(OC5=O)C4(C)O)C(O)CC23C)C1(C)C` (some centres undefined), the results for the max response with HaCat and in the assay with NIH3T3 were -8.16% and 2.97%, respectively. In the assay with KB-3-1, the outcome was inactive.

Turning to `C[C@H]1CC[C@@]2(OC1)O[C@H]1CC3[C@@H]4CC[C@@H]5C[C@@H](O[C@@H]6O[C@H](CO)[C@@H](O[C@@H]7O[C@@H](C)[C@H](O)[C@@H](O)[C@H]7O)[C@H](O)[C@H]6O[C@@H]6O[C@H](CO)[C@@H](O)[C@H](O)[C@H]6O)CC[C@]5(C)C4CC[C@]3(C)[C@H]1[C@@H]2C` (some centres undefined), the figures for the max response in the assay with HaCat and with KB-3-1 were -24.5% and 0.898%, respectively.

Regarding `C=C1C(=O)OC2/C=C(\CO)CC/C=C(\C=O)C(OC)C(OC(=O)C(C)CC)C12` (centres undefined), the max response in the assay with HaCat is -18%. Besides, the call in the assay with KB-3-1 was inactive.

In the case of `CN(C)CCn1cc(-c2ccc(F)cc2)c(-n2cccc2)n1`, the max response is 4.28% in the assay with HaCat, -2.07% in the assay on KB-3-1 and -6.89% in the assay with NIH3T3.

Consider `CC#C[C@@H](CC(=O)O)c1ccc(OCc2cccc(-c3ccc(C(F)(F)F)cc3)c2)cc1`, for which the max response is -75.8% with HaCat and -14.7% in the assay with KB-3-1.

For `CCOc1ccc(-n2c(C(C)N(Cc3cccnc3)C(=O)Cc3ccc(F)c(C(F)(F)F)c3)nc3ncccc3c2=O)cc1` (centres undefined), the max response in the assay with HaCat is -10.9%; with NIH3T3 it was 2.59%. Besides, the call with KB-3-1 was inactive.

In the case of `O=C(NCCN1CCOCC1)c1cc2c(Oc3ccc(NC(=O)C4(C(=O)Nc5ccc(F)cc5)CC4)cc3)ccnc2[nH]1`, the max response was -28.8% in the assay with HaCat and 4.4% in the assay with KB-3-1. In addition, the Potency with NIH3T3 is 6.51 µM (active).
